The values that follow come from PubChem BioAssay.

Experiment [1] can be described thus: small molecules captured by biotinylated probe aFSTL3 – biochemical, small-molecule microarray, fluorescence 635/667, stem cell growth factor project, primary screen (AID 1064).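 Further: measures binding of the biotinylated anti-FSTL3 antibody to printed compounds.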 The following applies: higher = more signal.
The nature of experiment [2]: binders from COS7 lysate, DM2A8 probe, primary screen, torsin A project, cell lysate, small-molecule microarray, fluorescence 635/667 (AID 1065). The following applies: higher = more signal, COS7 lysate expressing mutant human TOR1A.
Experiment [3] in a line: small molecules captured by biotinylated probe aFGF2 – biochemical, small-molecule microarray, fluorescence 635/667, stem cell growth factor project, primary screen (AID 1067).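 Further: measures binding of biotinylated aFGF2 protein to printed compounds on slides; z-score merges feature fluorescence and signal-to-noise across triplicate slides.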 The following applies: higher = more signal.
Experiment [4] is described as follows: small molecules captured by biotinylated probe aFGF10 – biochemical, small-molecule microarray, fluorescence 635/667, stem cell growth factor project, primary screen (AID 1071).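 Further: score merges 667 nm spot intensity and signal to noise from triplicate slides.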 Particulars: higher = more signal.
The target of experiment [5] is Neurogenic locus notch homolog protein 2 (Homo sapiens) (UniProt Q04721). Briefly: small molecules binding Notch2 protein – biochemical, small-molecule microarray, 635 nm fluorescence, stem cell growth factors, primary screen (AID 1073). The following applies: higher = more signal.
Experiment [6] deals with Pro-neuregulin-1, membrane-bound isoform (Homo sapiens) (UniProt Q02297). In words: small molecules binding neuregulin-1 protein – biochemical, small-molecule microarray, fluorescence 635/667, psychiatric disease protein project, primary screen (AID 1075).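 Further: score combines 667 nm spot fluorescence with signal to noise.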 The following applies: NRG1 binding, 635 nm fluorescence, higher = more signal.
The subject of experiment [7] is Neuregulin-1 EGF-like domain. In words: small molecules binding NRG1 EGF domain – biochemical, small-molecule microarray, 635 nm fluorescence, primary screen (AID 1081).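 Further: binding of the protein to compounds printed on small-molecule microarray slides.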 The following applies: higher = more signal.
A short description of experiment [8]: FRG1 expression reporter modulators in myotubes – cell-based, C2C12 myotubes, firefly/Renilla luciferase, luminescence, FRG1 inhibition for FSHD, primary screen (AID 1084). Particulars: FRG1 promoter luciferase, higher = more signal, called active from +8 up or from −8 down.
Experiment [9] is described as follows: small molecules captured by biotinylated probe aFST – biochemical, small-molecule microarray, fluorescence 635/667, stem cell growth factor project, primary screen (AID 1086).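 Further: score merges 667 nm fluorescence with signal-to-noise of each printed compound spot.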 Particulars: higher = more signal.
A short description of experiment [10]: binders of probe aHhip on microarray, primary screen, stem cell growth factor project, biochemical, small-molecule microarray, fluorescence 635/667 (AID 1087).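 Further: score merges spot fluorescence at 667nm with spot signal to noise ratio.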 The following applies: higher = more signal.
For experiment [11], the system named is PRMT1 (protein arginine N-methyltransferase 1). In words: small molecules binding arginine methyltransferase PRMT1 – biochemical, small-molecule microarray, 635 nm fluorescence, primary screen (AID 1088).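 Further: binding of Prmt1 protein to compounds spotted on small-molecule microarray slides.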 The following applies: higher = more signal.
Experiment [12] in a line: growth effects on S. cerevisiae YJM789 – YJM789 clinical isolate, OD600, 24 h, basal, primary screen (AID 1089).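 Further: growth of clinical yeast isolate S. cerevisiae YJM 789 seeded 1000 cells per well; test concentration not given here.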 The following applies: higher = more signal, called active from +8 up or from −8 down.
Experiment [13] is described as follows: S. pombe growth modifiers, basal conditions – strain 972, OD600, 24 h, no modulator, primary screen (AID 1090).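 Further: basal condition with compound alone and no growth modifier present; test concentration not given here.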 The following applies: S. pombe 972 growth, higher = more signal, called active from +8 up or from −8 down.
A short description of experiment [14]: budding yeast growth modifiers under rapamycin – strain BY4716, OD600, 96 h, primary screen (AID 1091). Further: test concentration not given here. The following applies: S. cerevisiae BY4716 + rapamycin, higher = more signal, called active from +8 up or from −8 down.
Experiment [15] concerns the target Torsin-1A-interacting protein 2 (Homo sapiens) (UniProt Q8NFQ8). Briefly: small molecules binding lysate-expressed LULL1 – cell lysate, human LULL1 lysate, 635/667 nm fluorescence, primary screen (AID 1092).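 Further: probe is lysate of COS7 cells overexpressing human LULL1; score merges per-feature 667 nm fluorescence with signal-to-noise.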 Particulars: small-molecule microarray, hLULL1 lysate binding, 635 nm fluorescence; higher = more signal.
The nature of experiment [16]: optical density change of DRC41 E. coli – strain DRC41, OD650, 24 h, E. coli filamentation project, primary screen (AID 1093).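 Further: MC1000 strain lacking acrAB efflux and sulA so SOS filamentation is blocked; test concentration not given here.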 The following applies: E. coli DRC41 growth, higher = more signal, called active from +8 up or from −8 down.
Experiment [17] is described as follows: probe aLefty2 binding to arrayed compounds – biochemical, biotinylated probe, 635/667 nm fluorescence, primary screen (AID 1094).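 Further: score merges spot fluorescence near 667 nm with spot signal-to-noise ratio.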 Particulars: small-molecule microarray, higher = more signal.
Experiment [18] has as its system Noggin (protein binding on small-molecule microarray). Briefly: small molecules binding Noggin protein – biochemical, 635/667 nm fluorescence, primary screen (AID 1095).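 Further: score merges 667 nm feature fluorescence with signal to noise over triplicate slides.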 The following applies: 635 nm fluorescence, higher = more signal.
For experiment [19], the target named is Neurogenic locus notch homolog protein 3 (Homo sapiens) (UniProt Q9UM47). Briefly: small molecules binding NOTCH3 protein – biochemical, 635/667 nm fluorescence, primary screen (AID 1096). The following applies: small-molecule microarray, 635 nm fluorescence, higher = more signal.
A short description of experiment [20]: probe aEGFR binding to arrayed compounds – biochemical, biotinylated probe, 635/667 nm fluorescence, primary screen (AID 1097).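 Further: probe is a biotinylated anti-EGFR antibody binding compounds printed on slides; score combines fluorescence near 667 nm and signal to noise of each spot.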 The following applies: small-molecule microarray, higher = more signal.

The source made the active and inactive calls.

Chain of Pro-neuregulin-1, membrane-bound isoform (Homo sapiens) (Q02297 whole entry, looked up, the tested form may be a part, canonical isoform): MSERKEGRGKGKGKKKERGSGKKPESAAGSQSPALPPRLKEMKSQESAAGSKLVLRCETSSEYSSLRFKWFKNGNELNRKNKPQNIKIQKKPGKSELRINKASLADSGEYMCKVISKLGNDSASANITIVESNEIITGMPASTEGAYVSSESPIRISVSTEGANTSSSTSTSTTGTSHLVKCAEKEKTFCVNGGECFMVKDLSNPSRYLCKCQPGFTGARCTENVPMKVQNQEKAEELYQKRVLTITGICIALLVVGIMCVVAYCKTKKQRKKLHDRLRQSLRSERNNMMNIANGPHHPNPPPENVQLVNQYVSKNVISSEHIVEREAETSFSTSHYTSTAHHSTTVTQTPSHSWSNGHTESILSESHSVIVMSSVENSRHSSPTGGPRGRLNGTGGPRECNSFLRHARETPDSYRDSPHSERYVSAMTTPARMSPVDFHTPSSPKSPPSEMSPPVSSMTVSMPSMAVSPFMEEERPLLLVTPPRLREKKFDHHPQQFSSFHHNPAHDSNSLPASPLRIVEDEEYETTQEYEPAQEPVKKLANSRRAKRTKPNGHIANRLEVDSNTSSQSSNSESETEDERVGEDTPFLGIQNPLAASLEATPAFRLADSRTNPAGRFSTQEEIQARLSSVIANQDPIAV
Chain of Torsin-1A-interacting protein 2 (Homo sapiens) (Q8NFQ8 whole entry, looked up): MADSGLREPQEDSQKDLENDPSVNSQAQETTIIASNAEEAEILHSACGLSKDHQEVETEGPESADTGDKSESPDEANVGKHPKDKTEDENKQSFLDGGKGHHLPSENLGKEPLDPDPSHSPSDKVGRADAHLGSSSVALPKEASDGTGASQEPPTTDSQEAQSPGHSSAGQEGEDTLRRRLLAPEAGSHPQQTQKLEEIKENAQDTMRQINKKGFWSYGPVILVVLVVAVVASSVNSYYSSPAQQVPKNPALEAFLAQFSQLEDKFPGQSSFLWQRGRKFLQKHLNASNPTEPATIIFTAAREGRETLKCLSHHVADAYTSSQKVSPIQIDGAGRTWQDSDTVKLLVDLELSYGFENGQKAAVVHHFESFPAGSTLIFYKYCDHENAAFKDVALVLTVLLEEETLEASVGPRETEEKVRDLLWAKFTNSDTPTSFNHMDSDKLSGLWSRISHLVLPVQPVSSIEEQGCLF
Chain of Neurogenic locus notch homolog protein 3 (Homo sapiens) (Q9UM47 whole entry, looked up): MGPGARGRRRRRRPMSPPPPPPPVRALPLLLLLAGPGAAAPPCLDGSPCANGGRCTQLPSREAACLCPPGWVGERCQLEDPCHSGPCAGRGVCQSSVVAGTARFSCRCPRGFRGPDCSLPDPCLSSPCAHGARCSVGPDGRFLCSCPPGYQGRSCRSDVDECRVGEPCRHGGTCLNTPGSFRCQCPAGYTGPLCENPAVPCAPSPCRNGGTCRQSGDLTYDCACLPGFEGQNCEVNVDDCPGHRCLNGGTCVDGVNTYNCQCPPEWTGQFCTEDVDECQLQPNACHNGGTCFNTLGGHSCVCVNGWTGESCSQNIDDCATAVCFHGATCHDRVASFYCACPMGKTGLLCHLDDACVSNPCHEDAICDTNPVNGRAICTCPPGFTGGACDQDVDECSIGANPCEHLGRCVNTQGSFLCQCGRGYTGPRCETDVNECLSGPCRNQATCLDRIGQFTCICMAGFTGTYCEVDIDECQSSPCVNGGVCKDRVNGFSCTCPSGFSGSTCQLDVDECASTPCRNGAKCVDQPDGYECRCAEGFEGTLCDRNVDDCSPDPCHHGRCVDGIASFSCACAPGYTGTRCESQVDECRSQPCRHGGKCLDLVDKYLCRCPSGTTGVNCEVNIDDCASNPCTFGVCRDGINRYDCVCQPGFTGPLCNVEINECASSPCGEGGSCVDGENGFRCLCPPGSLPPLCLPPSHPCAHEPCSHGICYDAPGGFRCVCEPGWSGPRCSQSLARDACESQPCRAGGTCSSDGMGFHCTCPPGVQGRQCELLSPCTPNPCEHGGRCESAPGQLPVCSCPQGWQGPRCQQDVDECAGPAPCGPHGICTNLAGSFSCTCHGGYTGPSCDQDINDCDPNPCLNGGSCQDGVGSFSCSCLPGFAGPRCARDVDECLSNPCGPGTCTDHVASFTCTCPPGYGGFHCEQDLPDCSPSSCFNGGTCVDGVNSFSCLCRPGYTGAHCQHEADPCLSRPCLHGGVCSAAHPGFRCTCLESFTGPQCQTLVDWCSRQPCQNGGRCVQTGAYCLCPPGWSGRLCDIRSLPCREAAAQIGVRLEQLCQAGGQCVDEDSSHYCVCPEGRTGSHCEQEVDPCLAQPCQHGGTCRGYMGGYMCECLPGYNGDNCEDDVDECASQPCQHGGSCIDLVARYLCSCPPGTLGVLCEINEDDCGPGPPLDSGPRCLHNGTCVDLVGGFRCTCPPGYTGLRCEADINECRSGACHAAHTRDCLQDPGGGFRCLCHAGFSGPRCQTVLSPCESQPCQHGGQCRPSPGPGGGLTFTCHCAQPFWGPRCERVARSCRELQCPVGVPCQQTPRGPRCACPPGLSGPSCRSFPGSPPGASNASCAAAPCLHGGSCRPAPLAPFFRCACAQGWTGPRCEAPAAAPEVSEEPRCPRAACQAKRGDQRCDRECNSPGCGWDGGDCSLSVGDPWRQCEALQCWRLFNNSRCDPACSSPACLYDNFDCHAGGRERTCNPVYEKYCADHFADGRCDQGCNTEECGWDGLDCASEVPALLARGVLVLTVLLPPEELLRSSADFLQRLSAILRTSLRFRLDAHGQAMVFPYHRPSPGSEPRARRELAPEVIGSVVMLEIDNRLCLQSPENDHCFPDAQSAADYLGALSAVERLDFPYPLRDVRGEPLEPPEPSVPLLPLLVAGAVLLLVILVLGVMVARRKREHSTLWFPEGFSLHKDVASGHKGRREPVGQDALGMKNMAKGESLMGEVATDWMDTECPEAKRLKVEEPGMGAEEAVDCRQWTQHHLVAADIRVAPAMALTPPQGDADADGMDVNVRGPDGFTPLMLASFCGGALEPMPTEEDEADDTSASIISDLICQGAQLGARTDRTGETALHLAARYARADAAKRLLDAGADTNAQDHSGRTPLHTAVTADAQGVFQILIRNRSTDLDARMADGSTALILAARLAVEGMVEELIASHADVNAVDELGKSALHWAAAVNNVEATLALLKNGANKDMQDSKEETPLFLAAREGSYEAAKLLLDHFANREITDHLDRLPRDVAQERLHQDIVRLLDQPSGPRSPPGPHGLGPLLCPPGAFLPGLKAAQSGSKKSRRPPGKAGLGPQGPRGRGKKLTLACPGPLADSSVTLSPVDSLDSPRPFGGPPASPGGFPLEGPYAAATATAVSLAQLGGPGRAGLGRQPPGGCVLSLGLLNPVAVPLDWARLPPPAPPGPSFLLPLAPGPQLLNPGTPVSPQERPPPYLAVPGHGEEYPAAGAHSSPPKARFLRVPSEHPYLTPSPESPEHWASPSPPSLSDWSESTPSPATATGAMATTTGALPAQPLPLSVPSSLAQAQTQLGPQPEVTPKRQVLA

For `O=C(O)[C@@]1(Cc2ccccc2)N=C(c2ccc(OCCCO)cc2)O[C@H]1c1ccccc1`, the composite z-score in [1] is 0.447; in [2] it was -0.647; in [3] it was -0.0819; in [4], 0.0083; in [5] it was -0.738; in experiment [6] it was 1.91. The composite z-score in experiment [7] is 0.923; in [9], 0.88; in [10], -0.126; in [11], 1.48; in experiment [15], 2.42; in experiment [17], -0.126. The figures for the composite z-score in experiment [18], in [19] and in [20] were 0.454, 0.793 and -0.184, respectively. The z-score in experiment [8] is -3.29 (inactive); in experiment [12] it was 0.552 (inactive); in [13], -0.93 (inactive); in experiment [14] it was 0.115 (inactive); in experiment [16], 0.625 (inactive).
For `CS(=O)(=O)CCOC(=O)C1=CC(CCCO)=CC(c2cccs2)N(Cc2cc3c(cc2Br)OCO3)C=C1C(=O)OCCS(C)(=O)=O` (stereo not given), the composite z-score in experiment [1] is -0.281; in experiment [2] it was 0.24; in experiment [3], 0.0737; in experiment [4] it was 0.517; in experiment [5], 1.5; in [6] it was 1.88. The composite z-score is 1.31 in [7]; 0.827 in experiment [9]; 0.463 in experiment [10]; 1.56 in experiment [11]; 2.82 in experiment [15]; -0.0379 in [17]. Further, the composite z-score came out at 0.91 in experiment [18], 1.06 in [19] and 0.0503 in [20]. The z-score in [8] is -1.91 (inactive); in experiment [12], 0.187 (inactive); in experiment [13], -1.16 (inactive); in [14], -0.919 (inactive); in experiment [16], 0.734 (inactive).
In the case of `CCOC(=O)[C@H]1C[C@H]2O[C@@]23C[C@H]1C(=O)N1CCCC1[C@@H]3O[Si](C)(C)C(C)(C)C` (stereo not given in full), the composite z-score in experiment [1] is -0.328; in [2], -0.537; in experiment [3], -0.104; in [4], -0.101; in [5], -0.547; in experiment [6], -0.333. The composite z-score in [7] is -0.76; in experiment [9] it was 0.0204; in experiment [10], 0.0274; in experiment [11], 0.105; in [15], -0.0341; in experiment [17], 0.807. In addition, the composite z-score in [18] is 0.478; in [19], -0.288; in experiment [20], -0.149. Moreover, the z-score in experiment [8] is -0.184 (inactive); in experiment [12], -0.938 (inactive); in experiment [13], -3.58 (inactive); in experiment [14], -1.12 (inactive); in experiment [16] it was -0.788 (inactive).
For `N#Cc1ccc(NN2C(C(O)c3cccs3)C=CC3C(=O)N(c4ccccc4)C(=O)C32)cc1` (stereo not given), the composite z-score in experiment [1] came to 0.106; in experiment [2], 0.145; in experiment [3] it was 0.0887; in experiment [4], 0.546; in [5], 1.47; in experiment [6], 1.93. Further, the composite z-score in experiment [7] is 1.06; in experiment [9], 0.632; in experiment [10] it was -0.236; in experiment [11] it was 0.843; in experiment [15], 3.35; in experiment [17] it was -0.0768. Also, the figures for the composite z-score in experiment [18], in [19] and in [20] were -0.187, 0.708 and -0.0357, respectively. The z-score was -0.911 (inactive) in [8]; -1.34 (inactive) in [12]; 1.73 (inactive) in [13]; 2.72 (inactive) in experiment [14]; -0.445 (inactive) in experiment [16].
As to `CCOC(=O)C[C@H]1[C@H](OC(=O)Cc2ccc3c(c2)OCO3)[C@@H](NC(=O)C2CCCCC2)c2cc(OCCCO)ccc2N1C(=O)Cc1ccc(OC)cc1`, the composite z-score in experiment [1] is -0.397; in [2], 0.0664; in [3], -0.048; in experiment [4], 0.145; in experiment [5] it was 1.17; in experiment [6] it was -0.054. For the same compound, the composite z-score in experiment [7] was 0.86; in [9], 0.364; in experiment [10], 0.0515; in experiment [11], 1.19; in [15], 1.89; in experiment [17], -0.0313. Further, the composite z-score in experiment [18] was 0.509; in experiment [19], 0.892; in experiment [20], -0.0234. Besides, the z-score was -2.5 (inactive) in experiment [8]; -1.74 (inactive) in [12]; -0.38 (inactive) in experiment [13]; -0.558 (inactive) in experiment [14]; 1.21 (inactive) in experiment [16].
